From the supplement of paper PMC11732987, “Enantioselective OTUD7B fragment discovery through chemoproteomics screening and high-throughput optimisation” (Communications Chemistry, 2025)

Tests used:
Assay in all cases: log2 ratio of Biotin-Ahx-Ub-VS probe labelling (fragment/DMSO); higher = less target engagement (more negative = stronger competition), active = hit call of the paper (q ≤ 0.05, log2 ratio ≤ -1)
Details in all cases: compound concentration: 200 uM; treatment time: 3 h
USP19 = target: T1, USP19 (UniProt O94966)
T1 sequence (whole entry): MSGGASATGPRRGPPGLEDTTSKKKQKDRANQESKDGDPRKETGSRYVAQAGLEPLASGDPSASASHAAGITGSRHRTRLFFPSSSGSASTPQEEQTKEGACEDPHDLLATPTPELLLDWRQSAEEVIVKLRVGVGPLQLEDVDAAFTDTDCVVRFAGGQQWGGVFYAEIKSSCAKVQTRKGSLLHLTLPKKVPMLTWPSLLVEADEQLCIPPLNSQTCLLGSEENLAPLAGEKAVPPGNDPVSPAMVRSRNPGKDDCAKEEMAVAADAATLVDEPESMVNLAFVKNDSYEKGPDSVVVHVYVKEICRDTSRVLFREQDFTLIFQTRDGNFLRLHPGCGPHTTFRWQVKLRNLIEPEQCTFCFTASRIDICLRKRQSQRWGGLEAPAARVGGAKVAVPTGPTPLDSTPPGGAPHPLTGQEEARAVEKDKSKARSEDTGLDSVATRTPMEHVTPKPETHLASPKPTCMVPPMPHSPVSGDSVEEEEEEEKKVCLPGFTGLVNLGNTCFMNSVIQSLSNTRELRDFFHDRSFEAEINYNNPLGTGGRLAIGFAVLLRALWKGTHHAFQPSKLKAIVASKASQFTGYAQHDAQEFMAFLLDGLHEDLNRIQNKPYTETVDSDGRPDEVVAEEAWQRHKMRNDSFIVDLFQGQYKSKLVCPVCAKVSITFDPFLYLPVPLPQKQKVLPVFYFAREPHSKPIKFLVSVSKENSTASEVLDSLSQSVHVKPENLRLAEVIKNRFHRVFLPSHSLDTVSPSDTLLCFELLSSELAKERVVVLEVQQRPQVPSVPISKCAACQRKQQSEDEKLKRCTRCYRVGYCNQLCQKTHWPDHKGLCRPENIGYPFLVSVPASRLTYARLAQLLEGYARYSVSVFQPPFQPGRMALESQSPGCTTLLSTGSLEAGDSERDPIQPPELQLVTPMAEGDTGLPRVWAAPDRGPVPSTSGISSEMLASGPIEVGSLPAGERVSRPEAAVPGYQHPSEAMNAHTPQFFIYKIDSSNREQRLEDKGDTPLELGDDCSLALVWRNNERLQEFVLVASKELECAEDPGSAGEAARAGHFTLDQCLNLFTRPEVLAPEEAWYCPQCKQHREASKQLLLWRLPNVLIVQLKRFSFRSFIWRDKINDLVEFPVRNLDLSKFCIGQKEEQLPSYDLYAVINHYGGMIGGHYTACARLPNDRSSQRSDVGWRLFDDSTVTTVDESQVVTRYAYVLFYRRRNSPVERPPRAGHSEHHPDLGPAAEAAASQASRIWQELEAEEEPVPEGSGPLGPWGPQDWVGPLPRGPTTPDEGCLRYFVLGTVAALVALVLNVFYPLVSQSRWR
Method in brief: (§1)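 The table lists average log2 ratios of fragment over vehicle, from an unpaired t-test on global-median-normalised Spectronaut label-free quantities. Proteins with ≥2 unique peptides were used. Samples were HEK293T lysate (495 µg) treated in triplicate with fragment at 200 µM or vehicle for 3 h, then with Biotin-Ahx-Ub-VS (0.5 µM final) for 1 h, with labelled DUBs NeutrAvidin-enriched and run by diaPASEF LC-MS/MS.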

USP22 = target: T2, USP22 (UniProt Q9UPT9)
T2 sequence (whole entry): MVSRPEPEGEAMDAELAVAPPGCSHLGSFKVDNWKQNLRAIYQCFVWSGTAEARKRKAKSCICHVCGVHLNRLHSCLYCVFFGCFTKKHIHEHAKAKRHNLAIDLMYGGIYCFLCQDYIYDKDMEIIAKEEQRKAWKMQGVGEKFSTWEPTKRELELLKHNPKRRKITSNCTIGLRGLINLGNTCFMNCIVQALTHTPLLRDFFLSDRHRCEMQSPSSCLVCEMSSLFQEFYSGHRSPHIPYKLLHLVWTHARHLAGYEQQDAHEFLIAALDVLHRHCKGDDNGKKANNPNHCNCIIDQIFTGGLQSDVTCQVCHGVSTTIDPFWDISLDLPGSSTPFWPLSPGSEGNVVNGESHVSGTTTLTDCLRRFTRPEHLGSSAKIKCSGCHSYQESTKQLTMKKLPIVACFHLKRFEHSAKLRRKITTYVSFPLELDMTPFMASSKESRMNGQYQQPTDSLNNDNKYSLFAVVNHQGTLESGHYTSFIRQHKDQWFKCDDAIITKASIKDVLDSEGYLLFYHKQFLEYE
Method in brief: as §1

USP24 = USP24 (UniProt Q9UPU5)
Method in brief: as §1

USP25 = target: T3, USP25 (UniProt Q9UHP3)
T3 sequence (whole entry): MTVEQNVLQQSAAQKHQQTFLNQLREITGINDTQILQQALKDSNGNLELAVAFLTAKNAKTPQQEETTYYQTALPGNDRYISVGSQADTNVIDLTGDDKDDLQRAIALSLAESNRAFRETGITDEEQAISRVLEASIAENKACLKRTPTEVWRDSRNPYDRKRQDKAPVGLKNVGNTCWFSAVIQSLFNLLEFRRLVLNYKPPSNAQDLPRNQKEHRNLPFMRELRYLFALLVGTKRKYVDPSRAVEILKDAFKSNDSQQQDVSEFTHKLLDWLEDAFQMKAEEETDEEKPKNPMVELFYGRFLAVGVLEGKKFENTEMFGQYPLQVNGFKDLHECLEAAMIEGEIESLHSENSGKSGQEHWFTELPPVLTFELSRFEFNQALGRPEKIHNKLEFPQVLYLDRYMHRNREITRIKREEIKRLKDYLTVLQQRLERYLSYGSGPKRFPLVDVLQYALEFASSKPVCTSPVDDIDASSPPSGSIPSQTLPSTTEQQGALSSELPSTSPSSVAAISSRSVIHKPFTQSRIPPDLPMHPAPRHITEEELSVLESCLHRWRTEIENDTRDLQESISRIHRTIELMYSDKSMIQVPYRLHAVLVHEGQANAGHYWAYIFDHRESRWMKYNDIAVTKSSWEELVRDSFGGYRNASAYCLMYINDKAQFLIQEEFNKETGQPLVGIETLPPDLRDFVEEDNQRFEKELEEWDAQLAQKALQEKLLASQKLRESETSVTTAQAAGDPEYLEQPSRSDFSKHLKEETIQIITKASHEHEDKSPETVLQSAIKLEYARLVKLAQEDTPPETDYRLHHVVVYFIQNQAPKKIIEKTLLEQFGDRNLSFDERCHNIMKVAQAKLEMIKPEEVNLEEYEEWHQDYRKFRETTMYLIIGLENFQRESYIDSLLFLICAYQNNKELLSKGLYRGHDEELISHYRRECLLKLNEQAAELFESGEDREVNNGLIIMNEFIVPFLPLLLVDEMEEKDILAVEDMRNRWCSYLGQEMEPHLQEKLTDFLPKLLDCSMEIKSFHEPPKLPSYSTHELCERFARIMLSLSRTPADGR
Method in brief: as §1

USP28 = target: T4, USP28 (UniProt Q96RU2)
T4 sequence (whole entry): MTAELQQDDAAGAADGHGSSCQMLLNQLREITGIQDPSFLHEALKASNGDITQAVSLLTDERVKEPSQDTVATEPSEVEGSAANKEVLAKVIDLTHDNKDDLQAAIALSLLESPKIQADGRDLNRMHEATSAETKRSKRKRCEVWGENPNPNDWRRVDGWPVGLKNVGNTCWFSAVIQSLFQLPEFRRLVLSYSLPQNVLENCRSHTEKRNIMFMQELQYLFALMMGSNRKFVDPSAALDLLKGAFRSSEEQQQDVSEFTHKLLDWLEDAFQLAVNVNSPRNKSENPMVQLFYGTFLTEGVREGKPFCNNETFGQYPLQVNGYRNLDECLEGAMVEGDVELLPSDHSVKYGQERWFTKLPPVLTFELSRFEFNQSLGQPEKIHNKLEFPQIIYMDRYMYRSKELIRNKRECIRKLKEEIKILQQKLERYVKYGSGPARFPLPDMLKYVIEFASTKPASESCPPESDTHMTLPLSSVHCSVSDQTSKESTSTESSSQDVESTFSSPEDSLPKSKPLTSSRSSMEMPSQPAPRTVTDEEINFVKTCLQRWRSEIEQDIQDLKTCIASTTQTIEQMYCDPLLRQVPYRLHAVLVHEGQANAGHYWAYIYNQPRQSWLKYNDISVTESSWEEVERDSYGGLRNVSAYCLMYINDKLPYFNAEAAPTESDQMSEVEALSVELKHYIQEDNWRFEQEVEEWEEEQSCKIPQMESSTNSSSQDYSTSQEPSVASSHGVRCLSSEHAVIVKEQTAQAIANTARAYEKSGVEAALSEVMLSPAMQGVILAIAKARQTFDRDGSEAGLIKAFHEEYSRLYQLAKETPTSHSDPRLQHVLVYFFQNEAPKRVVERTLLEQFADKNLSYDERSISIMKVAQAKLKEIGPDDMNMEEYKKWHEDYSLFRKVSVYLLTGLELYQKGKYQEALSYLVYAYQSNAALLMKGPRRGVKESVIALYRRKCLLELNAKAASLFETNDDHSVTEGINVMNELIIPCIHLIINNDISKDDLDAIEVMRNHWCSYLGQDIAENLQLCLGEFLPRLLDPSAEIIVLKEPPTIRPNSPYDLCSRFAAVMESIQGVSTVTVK
Method in brief: as §1

Measured: log2 ratio of Biotin-Ahx-Ub-VS probe labelling

USP24, sequence (Q9UPU5 whole entry): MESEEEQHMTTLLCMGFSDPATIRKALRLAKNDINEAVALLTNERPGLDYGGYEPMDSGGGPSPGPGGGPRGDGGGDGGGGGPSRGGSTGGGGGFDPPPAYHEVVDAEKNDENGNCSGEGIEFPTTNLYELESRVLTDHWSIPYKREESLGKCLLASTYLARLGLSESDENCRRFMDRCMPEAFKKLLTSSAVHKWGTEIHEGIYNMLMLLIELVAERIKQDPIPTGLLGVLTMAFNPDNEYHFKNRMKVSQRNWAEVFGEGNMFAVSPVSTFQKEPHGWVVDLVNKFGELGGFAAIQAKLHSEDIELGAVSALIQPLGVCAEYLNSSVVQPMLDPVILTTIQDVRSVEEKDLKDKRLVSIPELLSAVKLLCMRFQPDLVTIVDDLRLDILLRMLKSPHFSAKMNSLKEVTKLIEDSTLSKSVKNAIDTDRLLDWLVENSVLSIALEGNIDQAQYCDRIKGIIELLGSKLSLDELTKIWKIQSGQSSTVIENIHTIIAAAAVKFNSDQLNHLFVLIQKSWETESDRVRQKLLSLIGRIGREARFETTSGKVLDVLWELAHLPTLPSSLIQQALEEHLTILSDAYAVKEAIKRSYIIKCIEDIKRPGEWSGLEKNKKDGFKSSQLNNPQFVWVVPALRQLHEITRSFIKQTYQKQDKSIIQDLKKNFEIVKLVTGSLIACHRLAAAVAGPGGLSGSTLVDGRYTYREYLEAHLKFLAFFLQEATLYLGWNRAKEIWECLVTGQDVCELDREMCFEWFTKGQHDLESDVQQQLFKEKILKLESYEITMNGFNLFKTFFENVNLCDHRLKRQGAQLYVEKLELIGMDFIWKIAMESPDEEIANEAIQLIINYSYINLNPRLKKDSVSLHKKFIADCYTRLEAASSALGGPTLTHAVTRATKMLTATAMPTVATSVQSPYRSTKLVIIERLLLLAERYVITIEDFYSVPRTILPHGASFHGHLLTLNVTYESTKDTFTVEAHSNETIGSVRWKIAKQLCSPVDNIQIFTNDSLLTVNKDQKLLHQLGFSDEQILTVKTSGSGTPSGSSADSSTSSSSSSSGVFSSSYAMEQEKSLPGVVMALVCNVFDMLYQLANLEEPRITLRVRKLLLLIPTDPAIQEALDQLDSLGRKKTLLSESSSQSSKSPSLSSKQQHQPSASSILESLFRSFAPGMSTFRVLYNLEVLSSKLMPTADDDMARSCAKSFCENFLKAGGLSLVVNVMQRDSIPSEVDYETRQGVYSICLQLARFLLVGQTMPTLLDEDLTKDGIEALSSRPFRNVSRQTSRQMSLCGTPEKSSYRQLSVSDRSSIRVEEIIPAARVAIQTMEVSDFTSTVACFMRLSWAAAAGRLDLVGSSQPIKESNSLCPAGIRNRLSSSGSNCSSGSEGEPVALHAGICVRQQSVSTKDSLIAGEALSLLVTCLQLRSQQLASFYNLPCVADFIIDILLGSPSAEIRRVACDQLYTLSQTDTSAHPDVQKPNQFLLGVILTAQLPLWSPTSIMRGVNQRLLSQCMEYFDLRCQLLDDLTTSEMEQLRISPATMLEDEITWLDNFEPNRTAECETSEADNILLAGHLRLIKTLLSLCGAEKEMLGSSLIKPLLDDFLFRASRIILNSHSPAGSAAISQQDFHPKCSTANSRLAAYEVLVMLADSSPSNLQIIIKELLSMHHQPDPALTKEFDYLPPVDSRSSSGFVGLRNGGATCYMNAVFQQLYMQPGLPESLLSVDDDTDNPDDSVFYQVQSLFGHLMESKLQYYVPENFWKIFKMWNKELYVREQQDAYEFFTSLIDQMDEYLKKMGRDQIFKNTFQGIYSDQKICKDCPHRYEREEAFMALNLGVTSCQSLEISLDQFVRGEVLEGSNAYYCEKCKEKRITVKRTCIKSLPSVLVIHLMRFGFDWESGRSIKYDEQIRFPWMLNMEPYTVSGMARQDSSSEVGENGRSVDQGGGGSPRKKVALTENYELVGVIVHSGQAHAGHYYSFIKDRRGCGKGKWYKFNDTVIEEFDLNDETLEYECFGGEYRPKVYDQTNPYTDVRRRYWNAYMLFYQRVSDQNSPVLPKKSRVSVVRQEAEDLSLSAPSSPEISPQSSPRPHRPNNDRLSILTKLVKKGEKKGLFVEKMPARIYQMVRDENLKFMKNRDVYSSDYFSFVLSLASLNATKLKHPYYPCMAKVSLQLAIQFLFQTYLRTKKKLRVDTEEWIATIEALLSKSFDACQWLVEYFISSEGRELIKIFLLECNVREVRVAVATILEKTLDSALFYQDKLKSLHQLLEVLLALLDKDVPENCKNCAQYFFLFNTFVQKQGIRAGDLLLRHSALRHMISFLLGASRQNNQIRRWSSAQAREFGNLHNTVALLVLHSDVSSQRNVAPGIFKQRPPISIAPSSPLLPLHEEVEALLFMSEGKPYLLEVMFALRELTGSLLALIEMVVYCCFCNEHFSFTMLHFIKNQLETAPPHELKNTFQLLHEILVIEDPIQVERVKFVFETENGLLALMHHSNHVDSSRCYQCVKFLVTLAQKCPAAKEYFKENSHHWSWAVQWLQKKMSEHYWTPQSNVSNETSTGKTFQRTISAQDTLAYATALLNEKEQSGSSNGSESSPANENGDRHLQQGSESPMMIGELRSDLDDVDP

Cc1ccc(CNC(=O)CCl)nc1C.Cl
inactive: USP19 -0.0635 | USP22 0.00229 | USP24 -0.467 | USP25 -0.436 | USP28 -0.456
